Assay results as given in PubChem BioAssay (NCI).
This is part of a sample that, as a whole, favours compounds with a hit. Of some 83,000 tested, about 20% had one in any assay.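 96-well plates, one dose, 48 hours. Percent growth reported; active if below 10.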 Calls of active or inactive are those of the source.

What was measured:
Assay in all cases: NCI-60 one-dose screen, 48 h (100 = growth as untreated, 0 = no growth, -100 = all killed)
Conditions in all cases: 10 µM unless noted
[1] = test system: HCT-15 colon
[2] = test system: HT29 colon
[3] = test system: SNB-75 CNS
[4] = test system: SNB-19 CNS
[5] = test system: U251 CNS
[6] = test system: PC-3 prostate
[7] = test system: SK-MEL-5 melanoma
[8] = test system: UACC-62 melanoma
[9] = test system: LOX IMVI melanoma
[10] = test system: SK-MEL-28 melanoma
[11] = test system: SK-MEL-2 melanoma
[12] = test system: EKVX NSCLC
[13] = test system: SN12C renal
[14] = test system: UO-31 renal
[15] = test system: TK-10 renal
[16] = test system: ACHN renal
[17] = test system: CAKI-1 renal
[18] = test system: A498 renal
[19] = test system: CCRF-CEM leukemia
[20] = test system: MOLT-4 leukemia

Measured: growth

COC(=O)c1n[nH]c2ccc3nc(-c4cn[nH]c4C(F)(F)F)c4c(c3c12)CCCC4
active: [18] 5.79%
inactive: [1] 39% | [2] 25.7% | [3] 28.8% | [4] 68.7% | [5] 41.7% | [6] 64.4% | [7] 40.4% | [8] 21.6% | [9] 21.7% | [10] 25.5% | [11] 11.9% | [12] 64% | [13] 47.7% | [14] 29% | [15] 19.4% | [16] 39% | [17] 15.3% | [19] 42.8% | [20] 50.4%

CCN1CC(=O)N(/N=C2\C(=O)Nc3ccccc32)C1=S
inactive: [1] 95.1% | [2] 102% | [3] 80.3% | [4] 91.9% | [5] 99.2% | [6] 92% | [7] 79.4% | [8] 76.4% | [9] 86.5% | [10] 111% | [11] 92.7% | [12] 80.8% | [13] 86.1% | [14] 60.5% | [15] 105% | [16] 76.9% | [17] 59% | [18] 82.4% | [19] 102% | [20] 98%

Cc1cc(N)c2cc(NC(=O)/C=C\c3ccccc3Cl)ccc2n1
active: [2] -64.4% | [3] -90.8% | [4] -86.3% | [5] -85.9% | [6] -91.5% | [7] -94.9% | [8] -80.9% | [9] -75.1% | [10] -96.1% | [11] -72.5% | [12] -71.8% | [13] -81.7% | [14] -72.1% | [15] -90% | [16] -85% | [17] -76% | [18] -88.3% | [19] -74.2% | [20] -53.2%
inactive: [1] 10.9%

COc1cc(/C=C/C(=O)c2cccc(Nc3nc(Nc4ccccc4)nc(Nc4ccccc4)n3)c2)cc(OC)c1OC
inactive: [1] 49.6% | [2] 48.8% | [3] 52.8% | [4] 93.9% | [5] 29.8% | [6] 24.7% | [7] 51% | [8] 64% | [9] 45.3% | [10] 68.9% | [11] 53.6% | [12] 66.1% | [13] 84.2% | [14] 35.3% | [15] 66.3% | [16] 68.3% | [17] 75.5% | [18] 68.8%
active: [19] 6.56% | [20] 9.67%

C=C1C(=O)O[C@H]2[C@H]1CC/C(COC(=O)CSCCSCC(=O)OC/C1=C/CC[C@@]3(C)O[C@H]3[C@H]3OC(=O)C(=C)[C@@H]3CC1)=C\CC[C@@]1(C)O[C@@H]21
active: [1] -18.1% | [2] 0.0255% | [5] 7.29% | [6] 1.19% | [9] -53.3% | [10] 4.71% | [13] -10.4% | [14] 7.85% | [16] 2.6% | [17] 9.17% | [19] -41.5% | [20] -22.5%
inactive: [3] 56.6% | [4] 55.9% | [7] 78.4% | [8] 25.6% | [11] 70% | [12] 11% | [15] 16.6% | [18] 88.7%

Cc1cccc2c1NC(=O)C2(c1ccc(O)cc1)c1ccc(O)cc1
inactive: [1] 49.3% | [2] 79.2% | [3] 23.1% | [4] 102% | [5] 90.1% | [6] 38.9% | [7] 96.5% | [8] 83.8% | [9] 59.2% | [10] 106% | [11] 89.2% | [12] 75.7% | [13] 11.2% | [14] 89.2% | [15] 28.8% | [16] 78.5% | [17] 94.1% | [18] 81.5% | [19] 71.2% | [20] 84.2%

Cc1c(-c2nc3ccc(F)cc3c(=O)[nH]2)c2ccccc2n1C
active: [3] -7.98% | [18] -12.8%
inactive: [1] 22.9% | [2] 10.7% | [4] 29.2% | [5] 27.6% | [6] 47.1% | [7] 36.2% | [8] 19.6% | [9] 34.5% | [10] 52% | [11] 45.6% | [12] 57.5% | [13] 38.8% | [14] 53.7% | [15] 83.5% | [16] 36% | [17] 40.8% | [19] 15.6% | [20] 23%

CCOC(=O)c1ccc2[nH]c(O)c(C(=Nc3ccc(N(C)C(=O)CN4CCN(C)CC4)cc3)c3ccccc3)c2c1
inactive: [8] 17% | [13] 11.4%
active: [1] -23.6% | [2] -33.8% | [3] -99.2% | [4] 2.34% | [5] -86.4% | [6] 4.9% | [7] -94% | [9] -93.2% | [10] -11.9% | [11] -59.2% | [12] -3.53% | [14] -41.6% | [15] -70% | [16] 2.92% | [17] -0.635% | [18] -59.9% | [19] 4.58% | [20] -14%
